# How the values were obtained:
# Assay in all cases: DAPPL (digital affinity profiling via proximity ligation, sequencing); 10 mM Tris-HCl pH 7.5, 50 mM NaCl, 1 mM DTT, 4% glycerol, room temperature, 30 min; GST-TFs on glutathione beads, 16-mer random dsDNA library, 0.1% formaldehyde crosslink after washing; high values mean tight binding
# Details in all cases: protein: recombinant; tags: N-terminal GST; dsDNA, one strand shown
# FLI1 = biological target: T1, FLI1 (Homo sapiens, UniProt Q01543 1-452)
# T1 sequence: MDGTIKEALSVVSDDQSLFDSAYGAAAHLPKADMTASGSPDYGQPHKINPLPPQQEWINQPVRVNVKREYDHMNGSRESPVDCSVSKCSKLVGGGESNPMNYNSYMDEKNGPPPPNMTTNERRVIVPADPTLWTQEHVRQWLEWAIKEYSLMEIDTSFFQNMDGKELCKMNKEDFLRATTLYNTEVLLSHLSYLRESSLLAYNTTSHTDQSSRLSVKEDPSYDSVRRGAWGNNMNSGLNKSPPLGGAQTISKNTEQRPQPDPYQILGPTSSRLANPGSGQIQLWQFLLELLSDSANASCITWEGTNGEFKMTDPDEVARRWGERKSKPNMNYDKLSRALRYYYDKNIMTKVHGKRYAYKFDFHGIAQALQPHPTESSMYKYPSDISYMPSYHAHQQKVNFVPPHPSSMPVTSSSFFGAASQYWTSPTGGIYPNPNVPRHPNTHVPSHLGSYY
# Summary of the method: (§1)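 GST fusions of human transcription factors were expressed in yeast and captured with glutathione beads. Once given DNA barcodes and pooled alongside a tag-only sample, they were incubated for 30 min at room temperature with 200 nmole of a random double-stranded 16-mer DNA library in Tris/NaCl/DTT/glycerol buffer, then washed, crosslinked (0.1% formaldehyde), proximity-ligated, PCR-amplified and sequenced on an Illumina NextSeq500. The binding signal of each hexamer is its read frequency for a factor divided by its frequency for the tag-only sample.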
# ELK1 = biological target: T2, ELK1 (Homo sapiens, UniProt P19419 1-428)
# T2 sequence: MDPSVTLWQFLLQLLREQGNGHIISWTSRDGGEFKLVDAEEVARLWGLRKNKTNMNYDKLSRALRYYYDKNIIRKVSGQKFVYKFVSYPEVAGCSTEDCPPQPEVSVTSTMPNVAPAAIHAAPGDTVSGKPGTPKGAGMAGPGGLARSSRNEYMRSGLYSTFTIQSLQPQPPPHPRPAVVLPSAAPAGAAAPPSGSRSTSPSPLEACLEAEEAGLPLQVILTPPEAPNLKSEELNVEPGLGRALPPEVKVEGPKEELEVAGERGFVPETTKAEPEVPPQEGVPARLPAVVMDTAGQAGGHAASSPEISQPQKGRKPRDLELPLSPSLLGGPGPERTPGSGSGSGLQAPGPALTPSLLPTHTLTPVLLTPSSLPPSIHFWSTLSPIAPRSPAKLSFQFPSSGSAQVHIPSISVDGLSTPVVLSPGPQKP
# Summary of the method: as §1
# GABPA = biological target: T3, GABPA (Homo sapiens, UniProt Q06546 1-454)
# T3 sequence: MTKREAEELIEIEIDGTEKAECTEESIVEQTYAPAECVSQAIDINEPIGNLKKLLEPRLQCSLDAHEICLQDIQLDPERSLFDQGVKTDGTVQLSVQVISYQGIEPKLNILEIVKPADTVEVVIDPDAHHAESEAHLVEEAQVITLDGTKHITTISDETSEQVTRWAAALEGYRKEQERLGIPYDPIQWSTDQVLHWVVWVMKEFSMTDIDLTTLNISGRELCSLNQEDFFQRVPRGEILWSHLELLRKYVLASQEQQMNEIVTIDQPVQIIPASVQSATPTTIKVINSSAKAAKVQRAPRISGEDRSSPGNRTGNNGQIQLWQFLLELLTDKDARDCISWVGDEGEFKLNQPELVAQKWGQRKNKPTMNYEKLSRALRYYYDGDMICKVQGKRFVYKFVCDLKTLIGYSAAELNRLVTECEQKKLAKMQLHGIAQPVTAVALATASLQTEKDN
# Summary of the method: as §1
# ERG = biological target: T4, ERG (Homo sapiens, UniProt P11308 1-479)
# T4 sequence: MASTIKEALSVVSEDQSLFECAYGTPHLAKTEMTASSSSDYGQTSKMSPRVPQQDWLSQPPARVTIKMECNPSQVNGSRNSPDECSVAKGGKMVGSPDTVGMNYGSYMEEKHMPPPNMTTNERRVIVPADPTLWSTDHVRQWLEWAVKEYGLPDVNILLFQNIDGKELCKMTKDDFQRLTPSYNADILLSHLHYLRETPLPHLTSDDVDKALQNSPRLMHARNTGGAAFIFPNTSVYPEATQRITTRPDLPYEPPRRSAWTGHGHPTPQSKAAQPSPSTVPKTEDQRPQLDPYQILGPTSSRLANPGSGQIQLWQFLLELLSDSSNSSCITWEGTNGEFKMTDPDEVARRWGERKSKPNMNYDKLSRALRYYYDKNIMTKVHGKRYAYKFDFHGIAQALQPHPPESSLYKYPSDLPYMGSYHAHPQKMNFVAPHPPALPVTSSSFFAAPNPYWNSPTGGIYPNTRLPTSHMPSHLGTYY
# Summary of the method: as §1
# ELF1 = ELF1 (Homo sapiens, UniProt P32519 1-619)
# Sequence of ELF1 (P32519 whole entry): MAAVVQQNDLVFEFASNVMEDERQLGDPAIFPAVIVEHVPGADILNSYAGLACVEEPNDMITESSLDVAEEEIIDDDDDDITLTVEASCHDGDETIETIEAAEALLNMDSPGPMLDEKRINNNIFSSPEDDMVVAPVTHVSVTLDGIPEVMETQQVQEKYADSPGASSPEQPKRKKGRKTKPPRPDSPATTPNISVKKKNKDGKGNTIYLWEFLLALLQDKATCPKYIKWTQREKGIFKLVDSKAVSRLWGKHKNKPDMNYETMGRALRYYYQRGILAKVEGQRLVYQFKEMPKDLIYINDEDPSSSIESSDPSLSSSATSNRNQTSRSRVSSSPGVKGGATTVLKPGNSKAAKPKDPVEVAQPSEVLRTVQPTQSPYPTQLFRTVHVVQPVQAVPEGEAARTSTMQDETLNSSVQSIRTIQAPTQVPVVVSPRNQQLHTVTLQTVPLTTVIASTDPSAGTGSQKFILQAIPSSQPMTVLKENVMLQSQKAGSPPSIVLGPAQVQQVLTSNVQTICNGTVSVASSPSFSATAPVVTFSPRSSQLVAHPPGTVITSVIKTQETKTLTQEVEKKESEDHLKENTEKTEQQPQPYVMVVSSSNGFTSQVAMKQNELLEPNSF
# Summary of the method: as §1
# EHF = biological target: T5, EHF (Homo sapiens, UniProt Q9NZC4 1-300)
# T5 sequence: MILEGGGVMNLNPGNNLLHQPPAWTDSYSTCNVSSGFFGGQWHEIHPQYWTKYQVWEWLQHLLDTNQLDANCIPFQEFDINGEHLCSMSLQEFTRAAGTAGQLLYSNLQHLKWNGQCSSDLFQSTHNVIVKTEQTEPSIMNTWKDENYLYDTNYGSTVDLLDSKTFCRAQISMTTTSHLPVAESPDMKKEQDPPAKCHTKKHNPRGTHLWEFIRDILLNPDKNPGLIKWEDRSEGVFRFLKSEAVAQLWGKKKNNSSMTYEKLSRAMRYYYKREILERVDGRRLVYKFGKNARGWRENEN
# Summary of the method: as §1
# SPI1 = SPI1 (Homo sapiens, UniProt P17947 1-270)
# Summary of the method: as §1
# SPIB = SPIB (Homo sapiens, UniProt Q01892 1-262)
# Sequence of SPIB (Q01892 whole entry): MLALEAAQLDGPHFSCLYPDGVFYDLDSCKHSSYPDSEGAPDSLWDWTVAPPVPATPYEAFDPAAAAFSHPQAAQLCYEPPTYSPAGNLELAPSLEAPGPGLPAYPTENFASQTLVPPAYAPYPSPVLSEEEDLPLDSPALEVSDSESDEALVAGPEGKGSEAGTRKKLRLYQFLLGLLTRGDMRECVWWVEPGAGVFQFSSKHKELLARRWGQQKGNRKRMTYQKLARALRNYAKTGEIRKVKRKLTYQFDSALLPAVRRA
# Summary of the method: as §1
# ELK3 = biological target: T6, ELK3 (Homo sapiens, UniProt P41970 1-407)
# T6 sequence: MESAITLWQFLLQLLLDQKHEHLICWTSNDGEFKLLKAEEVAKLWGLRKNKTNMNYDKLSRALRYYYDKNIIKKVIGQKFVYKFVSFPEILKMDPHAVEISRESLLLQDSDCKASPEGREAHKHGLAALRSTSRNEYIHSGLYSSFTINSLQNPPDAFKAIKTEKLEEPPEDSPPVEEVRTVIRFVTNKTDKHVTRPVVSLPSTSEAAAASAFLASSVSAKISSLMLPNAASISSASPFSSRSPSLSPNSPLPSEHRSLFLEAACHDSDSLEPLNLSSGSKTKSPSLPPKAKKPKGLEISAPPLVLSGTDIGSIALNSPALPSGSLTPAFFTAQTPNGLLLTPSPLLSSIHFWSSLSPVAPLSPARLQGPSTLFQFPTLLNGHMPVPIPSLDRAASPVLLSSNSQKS
# Summary of the method: as §1
sequence,measurement,setting,value
CTGCCC,binding signal,FLI1,"1.31 fold enrichment (6-mer frequency, TF over GST control)"
same,binding signal,ELK1,"1.29 fold enrichment (6-mer frequency, TF over GST control)"
same,binding signal,GABPA,"1.29 fold enrichment (6-mer frequency, TF over GST control)"
same,binding signal,ERG,"1.36 fold enrichment (6-mer frequency, TF over GST control)"
same,binding signal,ELF1,"1.32 fold enrichment (6-mer frequency, TF over GST control)"
same,binding signal,EHF,"1.46 fold enrichment (6-mer frequency, TF over GST control)"
same,binding signal,SPI1,"1.27 fold enrichment (6-mer frequency, TF over GST control)"
same,binding signal,SPIB,"1.19 fold enrichment (6-mer frequency, TF over GST control)"
same,binding signal,ELK3,"1.1 fold enrichment (6-mer frequency, TF over GST control)"

# Source: publication PMC7862700, “An all-to-all approach to the identification of sequence-specific readers for epigenetic DNA modifications on cytosine”
